Experimental data as given in PubChem BioAssay (NCATS).
Inconclusive results are not listed. Calls of active or inactive are those of the source. The call rests on the fitted dose curve; in most records, active means well fitted inhibition curve with a large enough effect; inconclusive means small, poorly fitted or top-dose-only effect; inactive means flat fitted curve, though single readings scatter. Where a SMILES comes first, the peptide text is derived from it. [ ]: non-standard residue; d: D form. ξ: configuration not given here. ξPhe(βξ-Me) = CC(c1ccccc1)C(N)C(=O)O; GABA = NCCCC(=O)O

How the values were obtained:
Assay in all cases: Cytotoxic Profiling of Annotated Libraries Using Quantitative High-Throughput Screening (AID 1296008); further: nearly all actives have a fitted effect of over 60% in size
Conditions in all cases: Five cell lines viability, CellTiter-Glo ATP luminescence, 48-72 h; max response: active compounds read low
CRL-7250 = normal cell line; test system: CRL-7250
Method in brief: (§1)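 Cytotoxicity was measured as CellTiter-Glo ATP luminescence, read after 10 min at room temperature. Compound treatment of the cells lasted 48 or 72 hr at 37 degrees Celsius in a qHTS format.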

HEK293 = test system: HEK293
Method in brief: as §1

HaCat = test system: HaCat
Method in brief: as §1

KB-3-1 = test system: KB-3-1
Method in brief: as §1

NIH3T3 = test system: NIH3T3
Method in brief: as §1

Measured: max response
On the % scale 0 is the no-effect control and ±100 the full control effect.

CCCOC(c1cc2nccc(C(=O)O)c2[nH]1)c1ccccc1Cl (stereo not given)
inactive: CRL-7250 -10.8% | HEK293 -12.6% | HaCat -2.87% | KB-3-1 | NIH3T3 4.32%

C=C1CCC2C(C)(C(=O)OC)CCCC2(C)C1CCC(C)CC(=O)O (stereo not given)
inactive: CRL-7250 | HEK293 -9.98% | HaCat -22.8% | KB-3-1 0.0997% | NIH3T3 2.98%

CCOc1ccc2nc(SCCN3CCOCC3)[nH]c2c1
inactive: CRL-7250 -3.31% | HEK293 -19.2% | HaCat 4.78% | KB-3-1 -9.7% | NIH3T3 0.835%

C=C(C)C1CC[C@]2(C(=O)O)CC[C@]3(C(=O)O)[C@H](CCC4[C@@]5(C)CC[C@H](O)C(C)(C)C5CC[C@]43C)C12 (stereo not given in full)
inactive: CRL-7250 -0.813% | HEK293 -5.51% | HaCat -4.71% | KB-3-1 -4.13% | NIH3T3 -12.2%

CC1NC(=O)CCCNC(=O)C(Cc2c[nH]c3ccccc23)NC(=O)C(C)NC(=O)C(C(C)C)NC(=O)C(C(C)c2ccccc2)NC(=O)C(C(C)C)NC1=O (stereo not drawn) (cyclo([GABA]AV[ξPhe(βξ-Me)]VAW); configuration not given here)
inactive: CRL-7250 -8.98% | HEK293 -4.9% | HaCat -0.27% | KB-3-1 -4.62% | NIH3T3 -4.21%

O=C1C=CC(O)(/C=C/C(=O)OC[C@H]2O[C@@H](Oc3ccc(O)cc3)[C@H](O)[C@@H](O)[C@@H]2O)C=C1
inactive: CRL-7250 0.651% | HEK293 -4.12% | HaCat 4.51% | KB-3-1 -7.33% | NIH3T3 -0.599%
